The source of these data is PubChem BioAssay (Tox21).

Inconclusive results are not listed. Entries that show only a call come without a potency. The source made the active and inactive calls. Calls come from the whole dose curve.

Sequence of Peroxisome proliferator-activated receptor gamma (Homo sapiens) (P37231 whole entry, looked up): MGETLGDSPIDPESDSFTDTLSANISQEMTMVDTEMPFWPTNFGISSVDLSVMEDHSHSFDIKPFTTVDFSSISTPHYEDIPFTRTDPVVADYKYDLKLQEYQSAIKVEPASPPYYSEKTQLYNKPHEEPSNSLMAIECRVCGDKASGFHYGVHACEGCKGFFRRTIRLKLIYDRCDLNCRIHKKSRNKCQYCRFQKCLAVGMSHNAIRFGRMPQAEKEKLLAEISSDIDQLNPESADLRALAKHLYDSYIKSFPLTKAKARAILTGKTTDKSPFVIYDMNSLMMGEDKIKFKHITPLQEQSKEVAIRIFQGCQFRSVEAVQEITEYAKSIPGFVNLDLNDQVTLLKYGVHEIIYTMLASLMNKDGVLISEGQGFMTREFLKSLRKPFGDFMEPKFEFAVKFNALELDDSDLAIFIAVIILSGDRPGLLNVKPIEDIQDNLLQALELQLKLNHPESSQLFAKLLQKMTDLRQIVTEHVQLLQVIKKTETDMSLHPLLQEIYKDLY

This experiment has as its target Peroxisome proliferator-activated receptor gamma (Homo sapiens) (UniProt P37231). Description: qHTS assay to identify small molecule antagonists of the peroxisome proliferator-activated receptor gamma (PPARg) signaling pathway (AID 743191). Note: nearly all actives have a fitted effect of over 30% in size. The note with it: HEK293H PPARg-UAS-bla, beta-lactamase ratio, antagonist, 17 h; series mostly up to 62.6 µM; ratio activity, negative = inhibition: at the top concentration. The text has this: U.S. Tox21 Program National Center for Advancing Translational Sciences [NCATS] NIH Chemical Genomics Center [NCGC] U.S. Environmental Protection Agency [EPA] National Institutes of Environmental Health Sciences [NIEHS] National Toxicology Program [NTP] U.S. Food and Drug Administration [FDA] Tox21 Assay Overview: The peroxisome proliferator-activated receptors (PPARs) are lipid-activated transcription factors of the nuclear receptor superfamily with three distinct subtypes namely PPAR alpha, PPAR delta (also called PPAR beta) and PPAR gamma (PPARg). All these subtypes heterodimerize with Retinoid X receptor (RXR) and these heterodimers regulate transcription of various genes. PPAR-gamma receptor (glitazone receptor) is involved in the regulation of glucose and lipid metabolism. To identify the compounds that inhibit PPAR-gamma signaling, GeneBLAzer PPAR gamma UAS-bla HEK293H cell line (Invitrogen, Carlsbad, CA, USA) containing a beta-lactamase reporter gene under control of an Upstream Activator Sequence (UAS) was used to screen the Tox21 compound library.
Tox21 Assay Protocol Summary: PPARg-bla cells were dispensed at 3000 cells/6uL/well in 1536-well black wall/clear bottom plates using a Multidrop Combi (Thermo Fisher Scientific, Waltham, MA) dispenser. After the assay plates were incubated at 37C and 5% CO2 for 5 h, 23 nL of compounds dissolved in DMSO, positive controls or DMSO only was transferred to the assay plate by a Pintool station (Kalypsys, San Diego, CA). The assay plates were incubated at 37C for 17 h. After 1 uL of LiveBLAzerTM B/G FRET substrate was added using a Bioraptr Flying Reagent Dispenser (FRD) workstation (Beckman Coulter, Indianapolis, IN, USA), the plates were incubated at room temperature for 1 h, and fluorescence intensity was measured by an Envision plate reader (PerkinElmer, Shelton, CT).
Take `NC(=O)N1c2ccccc2C=Cc2ccccc21`: the “ratio activity, negative = inhibition” value was -14.7% (inactive).
As for `COc1cc(C=O)ccc1O`, the Potency result was “inactive”.
For `CCCCCCCC(=O)OCC(O)CO` (stereo not given), the “ratio activity, negative = inhibition” value is 13.1% (inactive).
On the same count and under the same terms, under `CCCCCCCCOc1ccc(C(=O)c2ccccc2)c(O)c1` stands 13% (inactive).
In the case of `COC(=O)c1ccc(O)cc1`, the Potency entry was “inactive”.
Turning to `O=C1CCCCCN1`, the “ratio activity, negative = inhibition” value was 0.582% (inactive).
On the same count and under the same terms, under `COCC(C)N` (stereo not given) stands -6.53% (inactive).
For `CC1(C)O[C@@H]2[C@@H](CO[C@@]3(COS(N)(=O)=O)OC(C)(C)O[C@@H]23)O1`, the Potency result is “inactive”.
Still for that read-out and setting: to `OC[C@@H](O)[C@@H](O)[C@H](O)[C@H](O)CO` belongs “inactive”; to `CCCCCCCCCCCCCCCCCC(=O)OCC(O)CO` (stereo not given), “inactive”.
As to `CCCCCCCCCCCCCC(=O)OC(C)C`, the “ratio activity, negative = inhibition” value is 9.42% (inactive).
Still for that read-out and setting: under `CC(O)COc1ccccc1` (stereo not given) stands 2.2% (inactive).
Regarding `COC(=O)C1CCC(C(=O)OC)CC1` (stereo not given), the Potency entry was “inactive”.
Still for that read-out and setting: to `CCOCCO` belongs “inactive”; to `C=CC(=O)NC(C)(C)CS(=O)(=O)O`, “inactive”.
Turning to `Cn1cnc2c1c(=O)[nH]c(=O)n2C`, the “ratio activity, negative = inhibition” value is 2.2% [at 29.1 µM] (inactive).
The same measure, in the same setting: under `CC(C)(C)CC(C)(C)c1ccc(O)c(-n2nc3ccccc3n2)c1` stands -23.6% (inactive).
Turning to `C=C(C)OC(C)=O`, the Potency entry is “inactive”.
Regarding `C#C[C@]1(O)CC[C@H]2[C@@H]3CCC4=CC(=O)CC[C@@H]4[C@H]3CC[C@@]21CC`, the “ratio activity, negative = inhibition” value is -14.2% (inactive).
In the case of `Cc1ccc(O)c(-n2nc3ccccc3n2)c1`, the Potency entry is “inactive”.
As for `C[C@]12C=CC(=O)C=C1CC[C@@H]1[C@@H]2C(=O)C[C@@]2(C)[C@H]1CC[C@]2(O)C(=O)CO`, the “ratio activity, negative = inhibition” value was 14.7% (inactive).
Same read-out and setting: to `Cc1c(N(C)CS(=O)(=O)O)c(=O)n(-c2ccccc2)n1C` belongs -4.21% (inactive); to `CC(=O)OC/C=C(C)/C=C/C=C(C)/C=C/C1=C(C)CCCC1(C)C`, -0.0247% (inactive); to `COc1ccc(C(=O)c2ccccc2)c(O)c1`, 0.395% (inactive).
For `Cc1cccc(Nc2cc(Cl)nc(SCC(=O)O)n2)c1C`, the Potency entry was “inactive”.
With `NC(=O)c1ccc([N+](=O)[O-])cc1Cl`, the Potency result was “inactive”.
Still for that read-out and setting: to `O=C(OCc1ccccc1)c1ccccc1` belongs “inactive”; to `C=C(C)C(N)=O`, “inactive”; to `C=CCOC(=O)CC(C)C`, “inactive”.
Same read-out and setting: under `Cc1cccc2ccccc12` stands “inactive”.
Still for that read-out and setting: under `CN(C)Cc1cc(CN(C)C)c(O)c(CN(C)C)c1` stands “inactive”.
For `COc1cc2c(c(OC)c1OC)-c1ccc(OC)c(=O)cc1[C@@H](NC(C)=O)CC2`, the Potency entry was “inactive”.
With `CCCCC/C(C=O)=C\c1ccccc1`, the Potency result is “inactive”.
Regarding `CC(=O)CCC(C)C`, the “ratio activity, negative = inhibition” value was 5.16% (inactive).
In the case of `CC(C)CC(C)CC(O)CC(C)C` (stereo not given), the Potency result was “inactive”.
On the same count and under the same terms, to `COc1ccccc1O` belongs “inactive”.
On the same count and under the same terms, to `O=[N+]([O-])c1ccc(O)cc1` belongs “inactive”.
On the same count and under the same terms, to `Cc1cnc(NC(=O)C2=C(O)c3ccccc3S(=O)(=O)N2C)s1` belongs “inactive”.
As to `COCCOCCOC`, the Potency result was “inactive”.
As to `CN/C(=C\[N+](=O)[O-])NCCSCc1ccc(CN(C)C)o1`, the Potency result is “inactive”.
